# Assay outcomes as filed in PubChem BioAssay.
# Compounds with a hit are over-represented: about 1.1% of the library has one in this group of screens.
# Eya2 inh = qHTS Assay for Inhibitors of the Phosphatase Activity of Eya2 | AID 488837, 2010 | recombinant Eya2, OMFP fluorescence dephosphorylation (OMFP is methylfluorescein phosphate) | Potency, µM (top dose mostly 76.9 µM), for inactives: at the highest dose activity, negative = inhibition, actives largely listed as inhibitors | actives 0.006% (n = 330,000) | Protein phosphatase EYA2 (Homo sapiens), O00167; also: % is scaled to controls: 0 for no effect and ±100 for the full control effect
#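 Eya2 protein (added as 0.2 uM solution) was preincubated with compound for 10 min at ambient temperature in 50 mM HEPES pH 7.5, 50 mM NaCl, 5 uM MgCl2, 0.05% BSA, 1 mM DTT. OMFP (added at 50 uM) then reacted 10 min; fluorescence read at 485/525 nm.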
# USP2a block = qHTS Assay for Inhibitors of Ubiquitin-specific Protease USP2a Using CHOP2 as the Reporter; Ubiquitin carboxyl-terminal hydrolase 2 (Homo sapiens), O75604; USP2 core, Ub-CHOP2 coupled fluorogenic reporter, 485/531; Potency, µM (highest dose often 38.3 µM), without a hit: at the highest dose activity change, negative = inhibition, hits mostly inhibitors; actives 0.01% (n = 330,000); AID 463254, 2010;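 also: plate controls were DMSO wells for no effect and full inhibition by NEM control for full effect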
#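 USP2 core (10nM final) preincubated 30min RT with compound in 20mM Tris-HCl pH 8.0, 2mM CaCl2, 2mM beta-mercaptoethanol, 0.05% CHAPS; 25nM Ub-CHOP2 plus 25nM reporter substrate added, fluorescence (Ex485/Em531) read after 60min.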
# ALOX12 inh = Primary qHTS assay for inhibitors of human arachidonate 12S-lipoxygenase (ALOX12): Round 2 | Polyunsaturated fatty acid lipoxygenase ALOX12 (Homo sapiens), P18054 | purified 12hLO, xylenol orange hydroperoxide absorbance | Potency, µM (doses to about 108 µM), for inactives: top-dose activity change, negative = inhibition, hits mostly inhibitors | actives 1.1% (n = 580,000) | AID 1671190, 2021; also: % is scaled to controls: 0 for no effect and ±100 for the full control effect
#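 Hydroperoxide product was detected by ferrous iron/xylenol orange as the 573 to 405 nm absorbance ratio. Arachidonic acid at 40 uM (final) was turned over for 30 min at room temperature by 150 nM human 12hLO, pH 7.0 Hepes buffer, after 15 min compound preincubation.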
# TSG101-PTAP inh = qHTS Assay for Iinhibitors of HIV-1 Budding by Blocking the Interaction of PTAP/TSG101; Tumor susceptibility gene 101 protein (Homo sapiens), Q99816; Fluorescence polarization, FITC-PTAP peptide / Tsg101 binding; Potency, µM (series often up to 115 µM), inactives show top-dose activity change, negative = inhibition, usual class: inhibitors; 340,000 tested, under 10 active; AID 493005, 2010; active = well fitted inhibition curve with a large enough effect in the main read-out, with a control signal flat, not every such curve was filed as active; inconclusive = small, poorly fitted or top-dose-only effect, or effect the other way, or a change in a side signal; inactive = no such curve, though single readings can be large or run the other way; also: % of control where 0% means no effect
# Target sequence (Q99816 whole entry, looked up): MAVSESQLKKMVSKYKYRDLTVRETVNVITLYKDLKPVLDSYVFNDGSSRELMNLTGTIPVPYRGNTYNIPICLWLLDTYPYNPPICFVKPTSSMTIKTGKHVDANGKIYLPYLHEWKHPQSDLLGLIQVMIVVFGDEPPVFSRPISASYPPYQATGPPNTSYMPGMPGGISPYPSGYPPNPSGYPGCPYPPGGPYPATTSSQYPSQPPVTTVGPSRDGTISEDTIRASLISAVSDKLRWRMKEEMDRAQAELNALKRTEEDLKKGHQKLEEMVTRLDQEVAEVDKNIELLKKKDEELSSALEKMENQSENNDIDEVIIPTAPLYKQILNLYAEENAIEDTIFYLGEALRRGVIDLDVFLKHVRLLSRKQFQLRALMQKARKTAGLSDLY
#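 Steps: Tsg101 binding domain dispensed (10 uM final), compounds pinned in DMSO, FITC-labeled PTAP-motif peptide added (50 nM final); after 20 min binding at room temperature, polarization measured.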
# Starred values were filed as active, the others as inactive; u = inconclusive; x = not tested or not shown; ! = not active in a repeat; [ ] = remark or other dose. Unless noted, calls follow the shape of the dose curve; as a rule, active = well fitted curve in the direction sought with a large enough effect; inconclusive = small, poorly fitted or top-dose-only effect, or another doubt; inactive = no such curve, though single readings can be large; an effect the other way counts as inactive or inconclusive. Potency is read from the fitted curve at half-maximal effect.
SMILES,Eya2 inh,USP2a block,ALOX12 inh,TSG101-PTAP inh
CC(=O)c1c(N2CCCC2)[nH]c(-c2ccccc2)nc1=S,8%,u,45µM*,-3%
Nc1[nH]c(=S)[nH]c(=O)c1-c1ccccc1,14%,-1%,7.1µM*,-5%
O=C(NC[C@H]1O[C@@H](CO)[C@@H](O)[C@H]1N1CCCC1)c1ccccc1,x,x,11%[176 µM],x
Cc1ccc(NC(=O)c2cc(N3C(=O)C=CC3=O)ccc2Cl)cc1C,-32%,-8%,3.5µM*,-6%
CC(C=O)Cc1ccc(C(C)C)cc1 (stereo unspecified),x,x,11%[176 µM],x
OCc1ccc(CN2C[C@H](O)C[C@H]2c2nc(-c3cccnc3)no2)o1,x,x,-4%[176 µM],x
Fc1ccc(/C=C2\CCCC3=C2N=C2SC=C(c4ccccc4)N2C3c2ccc(F)cc2)cc1 (stereo unspecified),x,x,22µM*,x
COc1cccc(-c2noc(CC3CCN(C(=O)c4cc(Cl)ccc4F)CC3)n2)c1,x,x,1%,x
CCCNC(=O)NC[C@@H]1C=C(C)[C@H](Cc2nc3nc(OC)ccc3[nH]2)C[C@H]1C(C)C,x,x,34%[176 µM],x
CC(C)c1ccc2oc(-c3ccc(N)cc3O)nc2c1,x,x,35µM*,x
COC(=O)C1=C(C(=O)OC)C(c2ccccc2O)c2sc(=O)[nH]c2S1 (stereo unspecified),5%,0%,45µM*,-2%
O=C(O)c1cccc(N2C(=O)/C(=C/c3ccc([N+](=O)[O-])cc3)C=C2c2ccccc2)c1,6%,-11%,35µM*,1%
Cc1cc2c(c(=O)n1CCN(C)C)C(c1ccc(Cl)cc1Cl)C(C#N)=C(N)O2 (stereo unspecified),x,x,56µM*,x
COc1ccc2[nH]c(CO)cc2c1,x,x,25µM*,x
Cc1cccc(N2CCC(N=CN(C)C)=N2)c1,-11%,1%,45µM*,-1%
CCC1(c2ccc(Cl)cc2)NC(=S)N(c2ccc(C)c(C)c2)N1 (stereo unspecified),-1%,4%,u,-6%
CN1C[C@@H](NC(=O)Nc2ccc(Cl)cc2)C[C@H]1c1nc(-c2ccc(F)cc2)no1,x,x,44%[176 µM],x
O=C(NC(=S)Nc1cccc(NC(=S)NC(=O)c2ccccc2)c1)c1ccccc1,x,x,14µM*,-6%
O=C(O)/C(=C\c1ccco1)NC(=O)c1ccccc1,5%,3%,3%,-2%
Cc1cc(C)c(/C=C/C(=O)c2cc3ccccc3o2)c(C)c1,x,x,-25%,x
COc1cc(NC(=S)Nc2ncccc2C)cc(OC)c1OC,-4%,2%,16µM*,-1%
CCc1cccc2c(C(CC(=O)N3CCC(C)CC3)c3cccc(C)c3)c[nH]c12 (stereo unspecified),x,x,8%,x
Cc1ccc(S(=O)(=O)N2CCN(C(=O)c3cc(C4CC4)nc4c3cnn4C(C)C)CC2)cc1,3%,1%,u,2%
S=c1[nH]cc(Oc2ccc(Cl)cc2Cl)c(=S)[nH]1,x,x,u,-13%
CC(SC(=S)N1CCOCC1)C(=O)O (stereo unspecified),0%,1%,1%,-9%
SMILES,Eya2 inh,USP2a block,ALOX12 inh,TSG101-PTAP inh
CCCNc1cc(N2CCC(CCC(=O)N3CCN(c4cccc(C)c4)CC3)CC2)ncn1,x,x,8%,x
Fc1ccc(/C=C2\CCCC3=C2NC(=S)NC3c2ccc(F)cc2)cc1 (stereo unspecified),-3%,-1%,x,x
COc1ccc2c(c1)CC/C2=N\OC(=O)c1cc(Cl)ccc1OC,x,x,-27%,x
Cc1ccc2nc(-c3cccc(Br)c3)c(Cc3ccccc3)n2c1,x,x,-12%,x
CCOc1ccccc1C(=S)NC1CCCCC1,-2%,-4%,u,0%
COc1ccc(-c2cc(N3CCCC(NC(=O)c4ccc(C)nc4)C3)n[nH]2)cc1 (stereo unspecified),x,x,-1%,x
Cc1ccc(C(=O)N2CCC(c3nn(-c4ccc(Cl)cc4)c(=O)[nH]3)CC2)cc1,x,x,25µM*,x
O=c1c2c(nc3cc(-c4ccccc4Cl)[nH]n13)CCS2,11%,3%,40µM*,1%
COC(=O)C1=C(C)N=C2SC=C(CC(=O)NCc3ccccc3)N2C1c1ccccc1OC (stereo unspecified),x,x,-5%,x
CNCc1cccc(C(F)(F)F)c1,x,x,0%[12.5 µM],x
CCNc1ccnc(NC2CCCc3c2cnn3-c2ccc(C)c(C)c2)n1 (stereo unspecified),x,x,-5%,x
Cc1sc2c3ccsc3ccc2[n+]1C,-3%,5%,16µM*,-4%
O=C(CCc1c[nH]c2ccccc12)NCc1ccc(Cl)cc1,x,x,-52%,x
Cc1cccc(C)c1OCC(=O)NCc1ccc(Cn2cccn2)cc1,x,x,51%,x
C[C@@H](NC(=O)Nc1ccc(Cl)cc1)c1onc(-c2ccc(F)cc2)c1C(=O)O,x,x,-12%[176 µM],x
O=C1c2cc(Cl)ccc2-c2c(O)cc(Cl)cc21,x,x,35µM*,-2%
COc1cc(/C=N/n2c(-c3ccccc3)n[nH]c2=S)cc(OC)c1OC,6%,1%,28µM*,-2%
COc1ccc(C(C)O)cc1CSc1nc2ccccc2s1 (stereo unspecified),x,x,2%,x
Nc1nc2c(s1)CCc1ccccc1-2,-5%,-1%,u,0%
COc1ccccc1NC(=S)NC(=O)/C=C/c1cccs1,0%,0%,35µM*,0%
O=[N+]([O-])c1cc(Br)cc(C=Nc2ccc3c(c2)OCO3)c1O,22%,-3%,35µM*,1%
CCCCCCSc1cc(-c2nc3ccc(Cl)cn3c2NC2CCCCC2)ccc1OC,0%,0%,-27%,7%
CC(=O)N(c1cccc(C(F)(F)F)c1)c1nc(CSc2nnc(C3CC3)n2C2CC2)cs1,x,x,23%,x
NC(=O)c1ccc(OCC2CCCO2)cc1 (stereo unspecified),10%,1%,-6%,-1%
O=C(C(c1ccccc1)c1ccccc1)N1CCN(C/C=C/c2ccccc2)CC1,x,x,8%,x
SMILES,Eya2 inh,USP2a block,ALOX12 inh,TSG101-PTAP inh
CCN1CCC(O)(/C=C/c2ccc(C(C)C)cc2)C(C(=O)/C=C/c2ccc(C(C)C)cc2)C1 (stereo unspecified),x,x,1.8µM*,-2%
S=C(N/N=C1\CCCCC1C1CCCCC1)Nc1ccccc1 (stereo unspecified),x,x,16µM*,x
Cc1ccc(NC(=O)CCNc2cnc3cnccn23)cc1F,x,x,50µM*,x
CCCC[C@@H]1CNC(=S)N1CCC12CC3CC(CC(C3)C1)C2,11%,-1%,35µM*,-5%
O=C(CCCN1C(=O)/C(=C/c2ccc3c(c2)OCO3)SC1=S)Nc1ccc(C(=O)O)cc1,-4%,2%,14µM*,11%
CC(=O)Nc1ccc(-c2nc(N3CCCC3)sc2C)cc1,x,x,5.6µM*,x
CC1=C[C@@H](CNCc2ccccn2)[C@H](C(C)C)C[C@H]1Cc1nnc(-c2ccccc2F)o1,x,x,140%[176 µM],x
